# Unmarked numbers belong to inactive results. Activity calls are given as the source filed them. The rule behind the calls is not given here.
# Assay: Biochemical counterscreen for C difficile toxins, absence of UDPG, inhibitor dose response (AID 720650)
# Settings: series mostly up to 19.5 µM
row,Structure (SMILES),AC50
1,O=C(NCc1cc(C(F)(F)F)cc(C(F)(F)F)c1)C1CC(c2c(Cl)cccc2Cl)=NO1 (stereo not given),inactive
2,CC12CCC(=O)N1C(C(=O)OCc1c(Cl)cccc1Cl)CS2 (stereo not given),inactive
3,CC[C@H](C)[C@H]1CNC(=S)N1CC1CCN(CCCC2CCCC2)CC1,inactive
4,CCn1c(=S)[nH]c2c(=O)n(C)c(=O)n(C)c21,13.2 µM (active)
5,CCOc1ccccc1/C=C/c1onc(C)c1S(=O)(=O)N1CCC(C(=O)NC)CC1,inactive
6,O=C(c1ccccc1F)N1CCN(c2ccc([N+](=O)[O-])c3cccnc23)CC1,inactive
7,COc1ccc(Br)cc1C(=O)Nc1ccc(O)cc1,9.64 µM (active)
8,CC(=O)Nc1ccc(NC(=O)[C@@H]2CCCN2S(=O)(=O)c2ccc3c(c2)OCCO3)cc1,inactive
9,Cc1cccc(-n2nnc(C(=O)NCc3ccccc3Cl)c2N)c1,inactive
10,O=c1onc(-c2ccccc2)n1Cc1ccc([N+](=O)[O-])cc1,inactive
11,CCCNC(=O)C[C@H]1CC[C@@H]2[C@H](COc3ccc(NC(=O)c4ccc(Cl)cc4)cc3C(=O)N2C)O1,> 39 µM
12,CNC(=O)C1CCN(S(=O)(=O)c2c(C)noc2/C=C/c2cccc(OC)c2)CC1,inactive
13,COCC(=O)N1CC[C@H]2[C@@H]1c1cc(-c3ccc(OC)cc3)ccc1N(C)[C@H]2CO,7.62 µM (active)
14,COc1ccc(-c2ccc(OC(=O)NC3CCS(=O)(=O)C3)cc2)cc1 (stereo not given),12.6 µM (active)
15,CCCNC(=O)Nc1ccc2c(c1)C(=O)N(C)[C@H]1CC[C@H](CC(=O)NC3CCC3)O[C@@H]1CO2,inactive
